The record followed here is PubChem BioAssay (Tox21).

Assay [1] can be described thus: qHTS RealTime-Glo MT Cell Viability Assay in HEK293 cells - 0 hour (AID 1224880). Further: nearly all actives have a fitted effect of over 45% in size. Further: potency means the concentration at half of the fitted maximal effect. In outline:
(§1)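 Cells were seeded together with NanoLuc luciferase and a prosubstrate that viable cells reduce to a luciferase substrate. After a 5 h incubation at 37 C/5% CO2, compounds were added and luminescence was measured repeatedly during 40 h of treatment.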
(In qHTS, concentration-response curves come from the screen itself.)

Assay [2] in a line: A CellTox Green Cytotoxicity Assay to monitor cytotoxicity in HepG2 cells - 0 hour (AID 1224882). Further: nearly all actives have a fitted effect of over 35% in size. In outline:
(§2)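 Read-out is fluorescence of a cyanine dye excluded from live cells that stains DNA of dead HepG2 cells, with signal proportional to cytotoxicity. Plates were read at 0, 8, 16, 24, 32 and 40 h after compound addition.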

The nature of assay [3]: A CellTox Green Cytotoxicity Assay to monitor cytotoxicity in HEK293 cells - 8 hour (AID 1224884). Further: nearly all actives have a fitted effect of over 35% in size. In outline: (§3)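 Nonlytic real-time cytotoxicity: HEK293 + CellTox Green reagent plated, 5 h preincubation, pintool compound addition (23 nL in DMSO), 37 C for 40 h, fluorescence measured at successive time points.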
The nature of assay [4]: qHTS RealTime-Glo MT Cell Viability Assay in HepG2 cells - 16 hour (AID 1224885). Further: nearly all actives have a fitted effect of over 50% in size. In outline:
(§4)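 Real-time, nonlytic viability: 600 HepG2 cells/well mixed with NanoLuc enzyme plus prosubstrate; 5 h settle, compound (DMSO) added by pintool; luminescence monitored over 40 h at 37 C.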

A short description of assay [5]: qHTS RealTime-Glo MT Cell Viability Assay in HEK293 cells - 24 hour (AID 1224886). Further: nearly all actives have a fitted effect of over 50% in size. Further: potency means the concentration at half of the fitted maximal effect. In a few lines: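 Cells + reagent dispensed (600 cells/well, HEK293) → 5 h at 37 C/5% CO2 → 23 nL compound in DMSO pinned → 40 h at 37 C → luminescence read at 0, 8, 16, 24, 32, 40 h.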
Assay [6] is described as follows: qHTS RealTime-Glo MT Cell Viability Assay in HEK293 cells - 8 hour (AID 1224887). Further: top concentration of the series differs between compounds; nearly all actives have a fitted effect of over 50% in size. In outline: as §1
Assay [7] can be described thus: A CellTox Green Cytotoxicity Assay to monitor cytotoxicity in HEK293 cells - 16 hour (AID 1224888). Further: nearly all actives have a fitted effect of over 35% in size. Further: potency means the concentration at half of the fitted maximal effect. In outline: as §3
The nature of assay [8]: qHTS RealTime-Glo MT Cell Viability Assay in HepG2 cells - 0 hour (AID 1224889). Further: nearly all actives have a fitted effect of over 50% in size. Further: potency means the concentration at half of the fitted maximal effect. In a few lines: as §4
Assay [9] can be described thus: A CellTox Green Cytotoxicity Assay to monitor cytotoxicity in HEK293 cells - 32 hour (AID 1224881). Further: nearly all actives have a fitted effect of over 40% in size. Further: potency means the concentration at half of the fitted maximal effect. In outline: as §3
Assay [10] is described as follows: A CellTox Green Cytotoxicity Assay to monitor cytotoxicity in HepG2 cells - 32 hour (AID 1224883). Further: nearly all actives have a fitted effect of over 50% in size. Further: potency means the concentration at half of the fitted maximal effect. In a few lines: as §2

Where “and” joins values, the source holds several entries; their conditions need not be identical. Equal entries are not always repeated. Inconclusive results are not listed. Calls of active or inactive are those of the source. The call rests on the fitted dose curve; in most records, active means well fitted curve in the direction sought with a large enough effect in the repeat runs; inconclusive means weak or mixed curves; inactive means no such curve, though single readings can be large; an effect the other way counts as inactive or inconclusive.

As to `CCBr`, the Potency entry in [1], in [2], in [3], in assay [4], in assay [5] and in assay [6] was “inactive” in each case. The Potency result in assay [7] and in assay [8] was “inactive” each time.

Regarding `BrCCCCBr`, the Potency entry in [9], in assay [2], in assay [10], in assay [3], in assay [4] and in assay [5] was “inactive” in each case. In addition, the Potency entry in [6], in [7] and in [8] was “inactive” in each case.

As to `COc1cc(CC(C)N)cc2c1OCO2` (stereo not drawn), the Potency result in [9], in [2], in [10], in [3], in [4] and in assay [5] was “inactive” in each case. The Potency result in assay [6], in assay [7] and in assay [8] was “inactive” throughout.

Consider `O=C1c2ccccc2C(=O)C1C(=O)C(c1ccccc1)c1ccccc1`, for which the Potency entry in assay [9], in assay [2], in assay [10], in assay [3], in assay [4] and in assay [5] was “inactive” in each case. Besides, the Potency result in [6] and in [7] was “inactive” throughout.

On to `O=S1(=O)OC(c2cc(Br)c(O)c(Br)c2)(c2cc(Br)c(O)c(Br)c2)c2ccccc21`, for which the Potency is 10 µM (active) in assay [1] and 6.34 µM (active) in assay [8]. Also, the Potency result in assay [2], in assay [3], in [4], in assay [5], in [6] and in assay [7] was “inactive” in each case.

For `CCOc1ccc(C(C)(C)COCc2cccc(Oc3ccccc3)c2)cc1`, the Potency result in assay [9], in assay [2], in assay [10], in assay [3], in assay [4] and in assay [5] was “inactive” in each case. The Potency result in assay [6], in assay [7] and in assay [8] was “inactive” in each case.

On to `CC(C)N(CCC(C(N)=O)(c1ccccc1)c1ccccn1)C(C)C` (stereo not drawn), for which the Potency entry in [1], in [2], in assay [3], in assay [4], in assay [5] and in assay [6] was “inactive” each time. The Potency entry in assay [7] and in assay [8] was “inactive” throughout.

On to `COCC(C)N(C(=O)CCl)c1c(C)csc1C` (stereo not drawn), for which the Potency result in [1], in assay [2], in assay [4], in assay [5], in assay [6] and in assay [7] was “inactive” in each case. The Potency result in [8] was “inactive”.

For the compound `C/C(=C\c1ccccc1)[N+](=O)[O-]`, the Potency result in assay [1], in assay [2], in [3], in assay [7] and in assay [8] was “inactive” each time.

Consider `O=NN1CCNCC1`, for which the Potency result in [9], in assay [2], in assay [10], in assay [3], in assay [4] and in [5] was “inactive” throughout. Also, the Potency entry in assay [6], in assay [7] and in assay [8] was “inactive” each time.

As to `COP(=S)(Oc1cc(Cl)c(Br)cc1Cl)c1ccccc1` (stereo not drawn), the Potency result in assay [1], in [3], in assay [4] and in assay [7] was “inactive” in each case.

Take `Clc1cccc2ccccc12`: the Potency entry in assay [1], in assay [2], in [3], in assay [4], in assay [5] and in [6] was “inactive” in each case. Further, the Potency entry in assay [7] and in assay [8] was “inactive” each time.

As for `CNP(=O)(OC)Oc1ccc(C(C)(C)C)cc1Cl` (stereo not drawn), the Potency result in assay [1], in assay [2], in assay [3], in [4], in assay [7] and in [8] was “inactive” in each case.

Take `CC(=O)c1cc2c(cc1C)C(C)(C)C(C)CC2(C)C` (stereo not drawn): the figures for the Potency in [9], in assay [10] and in assay [7] were 19.5 µM (active), 38.9 µM (active) and 19.5 µM (active), respectively. The Potency entry in [2], in assay [4] and in assay [8] was “inactive” in each case.

Take `C=CC(=O)OC(C)(C)C`: the Potency result in [9], in assay [2], in assay [3], in assay [4], in assay [5] and in assay [6] was “inactive” throughout. The Potency result in [7] and in assay [8] was “inactive” each time.

Turning to `C(=NC1CCCCC1)=NC1CCCCC1`, the Potency in [9] is 19.6 µM (active) and 24.5 µM (active); in [10] it was 11 µM (active) and 12.3 µM (active); in assay [5], 19.6 µM (active) and 19.5 µM (active). The Potency result in [2] and in [8] was “inactive” throughout.

In the case of `CC(C)O.CC(C)O.OCCN(CCO)CCO.OCCN(CCO)CCO.[Ti]`, the Potency result in assay [9], in assay [2], in [3], in [4], in assay [5] and in assay [6] was “inactive” each time. Besides, the Potency entry in assay [7] and in assay [8] was “inactive” in each case.

Consider `ClCCCCBr`, for which the Potency result in assay [9], in assay [2], in [3], in assay [4], in assay [5] and in [6] was “inactive” each time. Also, the Potency result in [7] and in assay [8] was “inactive” throughout.

On to `O=C1C(=O)c2cccc3cccc1c23`, for which the Potency result in assay [2], in assay [3], in assay [4], in [7] and in assay [8] was “inactive” throughout.

Take `CCCCN=C=O`: the Potency entry in assay [9], in assay [2], in assay [3], in [4], in [5] and in assay [6] was “inactive” in each case. Moreover, the Potency entry in assay [7] and in assay [8] was “inactive” each time.

Take `c1cc2ccc3cccc4ccc(c1)c2c34`: the Potency result in assay [9], in assay [2], in [3], in assay [4], in assay [5] and in [6] was “inactive” throughout. In addition, the Potency result in assay [7] and in assay [8] was “inactive” throughout.

In the case of `Clc1cccc(SC2CCNCC2)n1`, the Potency entry in assay [9], in assay [2], in [3], in assay [4], in [5] and in assay [6] was “inactive” in each case. The Potency result in [7] and in assay [8] was “inactive” each time.

Turning to `COC(=O)C(C)N(C(=O)Cc1ccccc1)c1c(C)cccc1C` (stereo not drawn), the Potency entry in [9], in assay [2], in assay [3], in assay [4] and in assay [7] was “inactive” in each case. In addition, the Potency in [8] was 21.9 µM (active).
